Legend:
Experiment in all cases: PBM binding z-score (relative to random genomic background probes); higher = stronger binding; sequences stand for … in GC…GCGATTGACAGCGTAGAATGAAGG
[1] = tested on: PPARg:RXRa DBDmut IVT, anti-RXR (DBD mutation: RXRa K156A/R161A, NR concentration 270 nM, RXRa partner concentration 90 nM)
Summary of the method: (§1)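 Each nuclear receptor dimer, without ligand, was incubated for 1 h on custom Agilent 4×180K protein-binding microarrays. Binding was detected with antibodies against each partner (one per run), and scanned fluorescence was regression-normalized. The binding z-scores are referenced to random human genomic background probes.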

[2] = tested on: PPARg:RXRa IVT, anti-PPARg (NR concentration 270 nM, RXRa partner concentration 90 nM)
Summary of the method: as §1

[3] = tested on: PPARg DBDmut:RXRa IVT, anti-PPARg (DBD mutation: PPARg1 K132A/R137A, NR concentration 270 nM, RXRa partner concentration 90 nM)
Summary of the method: as §1

[4] = tested on: PPARg DBDmut IVT, anti-PPARg (DBD mutation: PPARg1 K132A/R137A, NR concentration 270 nM)
Summary of the method: as §1

[5] = tested on: PPARg homodimer (NR concentration 180 nM)
Summary of the method: as §1

[6] = tested on: PXR:RXRa (NR concentration 270 nM, RXRa partner concentration 90 nM)
Summary of the method: as §1

[7] = tested on: PXR homodimer (NR concentration 270 nM)
Summary of the method: as §1

[8] = tested on: RARa:RXR (NR concentration 270 nM, RXRa partner concentration 90 nM)
Summary of the method: as §1

[9] = tested on: RARa homodimer (NR concentration 270 nM)
Summary of the method: as §1

[10] = tested on: RARb:RXRa (NR concentration 270 nM, RXRa partner concentration 90 nM)
Summary of the method: as §1

Row | Sequence | PBM binding z-score [1] | PBM binding z-score [2] | PBM binding z-score [3] | PBM binding z-score [4] | PBM binding z-score [5] | PBM binding z-score [6] | PBM binding z-score [7] | PBM binding z-score [8] | PBM binding z-score [9] | PBM binding z-score [10]
1 | CAAACTAGGTCACCGGAAGGTCACAGTCCGCATG | 8.58 | 9.08 | 2.66 | 1.61 | 8.88 | 5.64 | 1.29 | 7.62 | 3.12 | 5.42
2 | ACTTACGGGTCAATGAGGTTATAGCACGCGTATA | 3.32 | 3.66 | 1.87 | 1.58 | 1.79 | 4.89 | 2.68 | 4.53 | 1.1 | 3.86
3 | AGAATGAGGTTATCCGTAGATCAGGGAAGAAAGT | 3.68 | 2.42 | 0.156 | 1.03 | 0.547 | 1.17 | 0.231 | 1.76 | 0.02 | 1.66
4 | ATATGTGGGTTAGCTGGGGTCATTCAGACTAGGC | 6.16 | 5.6 | 3.15 | 2.88 | 3.21 | 6.47 | 6.39 | 5.9 | 1.64 | 2.96
5 | CGAACGAGGGCATGAGTTGATAGCAAATGCCGAT | 3.29 | 2.03 | -0.334 | -0.825 | -0.0859 | 0.562 | -0.209 | 0.5 | -0.431 | 2.11
6 | TTACCAAGGTGACGGTCGTTGATCCCTCTGTAGA | 2.39 | 3.64 | 0.228 | -0.126 | 0.25 | 0.252 | -0.877 | 0.759 | -0.412 | 1.82
7 | CCTTACGGGCCAAGGTTATAGCACGGGTGGTACG | -0.837 | -0.312 | -1.25 | -0.861 | 0.309 | 0.0685 | -0.372 | 0.242 | 0.00233 | 1.13
8 | ACAGACAGGTGTTGAAGGTAACTCAGGCTATCAT | -0.116 | -0.388 | -0.275 | 0.107 | -0.0576 | -0.158 | 0.379 | 0.0742 | -0.513 | -0.084
9 | AGAATGAGGGTATTAAGATCAGGGAATTGCGGTC | 1.71 | 0.923 | 0.443 | 0.824 | 0.506 | 0.0196 | 0.451 | 0.253 | 0.44 | 0.4
10 | TAGCCTAGGTCATGGGCCACTATACCACGCGAAC | 2.09 | 3.43 | 0.102 | -0.16 | 1.27 | 1.72 | -0.144 | 2.66 | -0.0929 | 3.8
11 | CAAACTAGGTCACCGGAAGGTCAAAGCCCGCATG | 8.25 | 8.78 | 2.12 | 2.03 | 5.32 | 5.67 | 1.53 | 7.16 | 2.71 | 5.32
12 | TCTTGTAGATCACAGGTTAAGAAAGCCGAAGCCT | 2.16 | 1.8 | 0.9 | 0.0684 | 0.447 | 0.186 | -0.359 | 0.737 | -0.789 | 0.464
13 | AGTCAAAGTTCAGGACGAGGGAACGTAAAGCACG | -0.374 | 1.46 | 0.293 | 0.513 | 2 | 2.12 | 0.898 | 2.09 | 0.539 | 4.2
14 | CGTCAAAGTTCAAGGTAACTTAACAGAAAGCAGC | 0.535 | 1.52 | 0.657 | 0.0202 | 2.33 | 3.79 | 2.37 | 3.17 | 1.69 | 4.89
15 | TCTATTAGTTGAAGGGCGACCGACGAGTCCGTTT | 2.51 | 0.299 | 0.865 | 1.2 | 0.852 | 0.655 | 0.886 | 0.0781 | 0.844 | 0.714
16 | CGTCGAAGGTCAAGGTCAGTGAAAGAGACTCGAA | 2.61 | 4.52 | 0.183 | -0.374 | 2.78 | 4.3 | 0.957 | 4.46 | 1.26 | 5.88
17 | TCTTGTAGATCAATAGAGGTTAAGGAAGTGCGCT | 1.91 | 0.959 | 0.906 | 0.773 | 0.732 | 2.58 | 0.412 | 1.96 | 0.894 | 1.04
18 | CCTACTGCGCCATTCAGAGGTCATTGATCATATG | 0.443 | 1.07 | 0.596 | 0.708 | 2.61 | 4.86 | 2.44 | 4.54 | 1.18 | 3.05
19 | ACAGACAGGTGAGTGAAGGTAAGTCAGCTGGACG | 0.544 | 0.594 | -0.101 | -0.745 | -0.0235 | -0.37 | -0.45 | 0.0462 | -0.141 | 0.623

Row | Sequence | PBM binding z-score [1] | PBM binding z-score [2] | PBM binding z-score [3] | PBM binding z-score [4] | PBM binding z-score [5] | PBM binding z-score [6] | PBM binding z-score [7] | PBM binding z-score [8] | PBM binding z-score [9] | PBM binding z-score [10]
20 | CGTCGAAGGTCATAGGAGGTCAGTGAAGACAGAT | 3.11 | 4.45 | -0.37 | -0.169 | 4.08 | 6.79 | 3.47 | 5.95 | 2.11 | 5.41
21 | ATCTCTGGGTAAAGTTCAGTGAAAGATCGATAGA | 1.98 | 2.87 | 0.904 | 1.34 | 1.32 | 2.12 | 1.91 | 1.55 | 1.47 | 2.73
22 | ATATTTAGGTTAAGGGTCATTCAGGTTGGTTCGC | 6.47 | 7.1 | 5.34 | 5.2 | 5.4 | 5.69 | 3.67 | 5.96 | 5.28 | 3.68
23 | GCTAGTTGGTCTGTAAAAGGTCACACACCGGTCG | 0.547 | 2.28 | 0.389 | -0.363 | 4.38 | 4.79 | 1.16 | 5.54 | 1.67 | 3.87
24 | TCCTGTAGATCAAGCAGGTTAAGAAAGCCTGAGT | 1.36 | -0.00456 | 0.0504 | -0.299 | -0.486 | 0.372 | 0.0191 | 0.301 | -0.136 | 0.0343
25 | GCATATAGGTAATACACGGTGAAAGTCCGATTGT | 3.87 | 2.67 | 0.895 | 1.01 | 0.267 | 0.213 | 0.115 | 0.564 | 0.666 | -0.0307
26 | TCTATTAGGTGATTAGGGCAACCGAAACAGCGGA | 4.87 | 4.81 | 2.12 | 1.04 | 0.876 | 0.422 | 0.211 | 0.593 | 0.993 | 1.37
27 | TCTGCTAGGTCAACGATGGTCTGCTAATCTGCTA | 3.96 | 3.88 | 0.46 | 1.25 | 0.811 | 0.995 | -0.719 | 2 | -0.907 | 3.83
28 | CGAACTAGGTCATCCAGTACAGTGAATACATTGA | 8.25 | 8.35 | 2.09 | 1.3 | 1.76 | 2.09 | 1.66 | 2.26 | 0.426 | 3.78
29 | TCTATTAGTTGATTAGGGTAACCGAAACAGCGGA | 2.12 | 1.19 | 1.29 | 1.26 | 0.518 | 0.646 | 0.346 | 0.855 | 1.41 | 0.609
30 | TCTTGTAGATCAACAGGAGGTTAAGTAAGATCGA | 1.56 | 0.854 | 0.235 | 0.997 | -0.29 | 0.916 | -0.272 | 1.46 | 0.0899 | 0.659
31 | CCTAGTTGGTCAGTAGGTCACACACCGGATATGA | 4.79 | 5.74 | 0.241 | 0.396 | 3.06 | 1.68 | 0.364 | 2.76 | 2.47 | 2.91
32 | GCAGACAGGTGAAACGCAGATAACTCAGGGTGGC | 1.09 | 0.225 | 0.243 | -0.959 | 0.214 | -0.239 | -0.278 | -0.0859 | -0.365 | 0.56
33 | CCTGCTAGGTCATGGTCTGCTAATCTACAGTATG | 4.68 | 3.6 | 0.818 | -0.517 | 0.597 | 1.33 | -0.00693 | 2.22 | -0.00634 | 3.87
34 | AGGATGAGGTTATTAAGATCAGGGAATTGCGGTC | 0.511 | 0.741 | 0.904 | 0.665 | 1.83 | 1.69 | 1.82 | 1.53 | 0.954 | 1.72
35 | GGAGCGAGGGCAAAGTTGATAGCATCTGTCGACG | 0.739 | 1.35 | -0.304 | -0.838 | -0.183 | 0.839 | -0.0464 | 1.21 | -0.259 | 2.14
36 | TCTTGTAGATCCACAGGAGGTTAAGAAAGATCGA | 1.11 | 0.557 | 0.829 | 0.516 | -0.676 | 0.82 | -0.22 | 1.22 | 0.176 | 0.506
37 | CGATCTAGGTCATTGACAGGACAGTGAATAGTAA | 7.84 | 7.9 | 1.48 | 1.96 | 1.92 | 1.64 | 0.255 | 2.35 | 0.361 | 3.61
38 | TGTCGAAGTTCAAAGGTAACGTAAGTATCCACAC | -0.721 | 2.09 | 0.265 | 0.298 | 1.53 | 4.12 | 1.65 | 4.17 | 0.485 | 3.61

Source: the supplement of paper PMC6555819
